Screens deposited in PubChem BioAssay by National Center for Advancing Translational Sciences (NCATS).
HT1080NT lethal = kills 2HG-producing HT-1080-NT fibrosarcoma cells; HT-1080-NT fibrosarcoma viability, CellTiter-Glo ATP luminescence, 48 h; Potency, µM (series often up to 46.1 µM), for inactives: at the top dose activity, negative = less viability, usual class: cytotoxic; 1.6% of 360,000 active;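 also: NT is the 2HG producing partner of a matched IDH1 knockdown line; potency is read from the fitted curve at half-maximal effect; 0% = DMSO-treated cells and -100% = media-only wells without cells; nearly all actives have a fitted effect of over 55% in size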
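Fibrosarcoma NT cells, 750 per well in 5% FBS RPMI, were exposed to compound for 48 hours. Viability: CellTiter-Glo luminescence.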
KB-V1 cytotox = kills drug-selected multidrug resistant KB-V1 cells | Potency, µM (highest dose often 46.1 µM), most hits filed as cytotoxic | AID 1347076 | KB-V1 MDR cells viability, CellTiter-Glo, 72 h | 3.4% of 400,000 active; also: potency is read from the fitted curve at half-maximal effect; nearly all actives have a fitted effect of over 60% in size
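qHTS viability screen in drug-selected KB-V1 MDR cells: 72 h compound treatment at 37 degrees C, ATP luminescence end point.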
KB-3-1 tox = KB-3-1 parental cell cytotoxicity; KB-3-1 viability, CellTiter-Glo ATP luminescence, 72 h; 1.4% of 400,000 active; Potency, µM (top dose mostly 46.1 µM), usual class: cytotoxic; also: potency is read from the fitted curve at half-maximal effect; nearly all actives have a fitted effect of over 60% in size
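Viability of parental KB-3-1 cells, measured by CellTiter-Glo luminescence, followed a 72 h incubation at 37 °C with pinned compounds in phenol-red-free DMEM containing 10% FBS.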
IL-1B inflam inh = blocks inflammasome-driven IL-1 beta release. 4.7% of 360,000 active. AID 743279. THP-1 LPS/ATP IL-1B secretion, AlphaLISA, 16 h; active compounds read low. activity change, % at 57.5 µM; in the data active = activity change below about -50%; inconclusive = mostly about -30% to -49%
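Secreted IL-1B measured by AlphaLISA bead assay after 16 h compound exposure of THP-1 cells; compounds (final up to 57.5 uM) added 1 h before LPS (250 ng/mL) and ATP (1.25 mM) stimulation; lower signal means less secretion.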
HT1080 IDH1KD tx = kills HT-1080 cells with IDH1 knockdown. HT-1080 IDH1 knockdown viability, ATP luminescence, 48 h. Potency, µM (titrated, usually from 46.1 µM), without a hit: at the highest dose activity, negative = toxicity, usual class: cytotoxic. 2% of 360,000 active. AID 686971;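 also: potency is read from the fitted curve at half-maximal effect; 0% = DMSO wells and -100% = cell-free medium wells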
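Assay cells: HT-1080 with IDH1 knockdown, 750 per well, RPMI/5% FBS. Exposure: 48 h at 37 °C following 2 h pre-incubation. Read: CellTiter-Glo luminescence; fitted concentration-response, curve class assigned.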
Active calls of the source: *; [ ] = remark or other dose. In the library only some 8.8% were active in any assay of this set; here they are far more common. Unless noted, calls follow the shape of the dose curve; as a rule, active = well fitted curve in the direction sought with a large enough effect; inconclusive = small, poorly fitted or top-dose-only effect, or another doubt; inactive = no such curve, though single readings can be large; an effect the other way counts as inactive or inconclusive. Unless noted, % is scaled to controls: 0 for no effect and ±100 for the full control effect.

Cc1ccc(C(=O)/C=C/c2ccc(-c3ccccc3[N+](=O)[O-])o2)cc1 was read as HT1080NT lethal inconclusive, KB-V1 cytotox inactive, KB-3-1 tox inactive, IL-1B inflam inh -95* and HT1080 IDH1KD tx -1%[9.24 µM].
Screening O=C(c1noc2c1CCCC2)N1CCN(c2ccccc2)CC1 returned HT1080NT lethal 9%, KB-V1 cytotox 18µM*, KB-3-1 tox inactive, IL-1B inflam inh -6 and HT1080 IDH1KD tx -2%.
CC1(C)Cc2ccccc2C(/C(=N\Nc2cccc(Cl)c2)C(N)=O)=N1 was read as HT1080NT lethal 21µM*, KB-V1 cytotox inactive, KB-3-1 tox inconclusive, IL-1B inflam inh -54* and HT1080 IDH1KD tx 21µM*.
`CNc1ccc(Br)cc(C(=O)/C=C/c2cccc(Cl)c2Cl)c1=O` gave HT1080NT lethal 0%, KB-V1 cytotox inconclusive, KB-3-1 tox 16µM*, IL-1B inflam inh -56* and HT1080 IDH1KD tx -7%.
For C/C(CC(=O)Nc1ccccn1)=N\NC(=O)c1ccccc1O the results were HT1080NT lethal 21µM*, KB-V1 cytotox inactive, KB-3-1 tox inconclusive, IL-1B inflam inh 145 and HT1080 IDH1KD tx 9.2µM*.
For O=C(C1CCN(S(=O)(=O)c2ccccc2)CC1)N1CCN(c2ccccc2)CC1 the results were HT1080NT lethal inconclusive, KB-V1 cytotox inactive, KB-3-1 tox inactive, IL-1B inflam inh inactive and HT1080 IDH1KD tx -19%.
For O=C(O)C[C@H]1c2ccc(C(F)(F)F)cc2S(=O)(=O)N1Cc1ccccc1 the results were HT1080NT lethal 1%, KB-V1 cytotox inactive, KB-3-1 tox inactive, IL-1B inflam inh 37 and HT1080 IDH1KD tx 2%.
`COc1ccc(CNC(=O)COC(=O)[C@H](Cc2c[nH]c3ccccc23)NC(=O)c2cccs2)cc1` gave HT1080NT lethal 18%, KB-V1 cytotox inactive, KB-3-1 tox inactive, IL-1B inflam inh -93* and HT1080 IDH1KD tx 14%.
O=C(CNC(=O)c1ccc(Br)cc1)c1ccccc1 was read as HT1080NT lethal -7%, KB-V1 cytotox inactive, KB-3-1 tox inactive, IL-1B inflam inh -65* and HT1080 IDH1KD tx -2%.
`Cc1sc2nc(C3CC3)nc(N3CCN(C(=O)c4ccc(Cl)cc4)CC3)c2c1C` gave HT1080NT lethal -17%, KB-V1 cytotox 18µM*, KB-3-1 tox inconclusive, IL-1B inflam inh -6 and HT1080 IDH1KD tx -24%.
CN(Cc1cn(Cc2ccc(F)cc2)nn1)C1CN(Cc2cn(Cc3ccc(F)cc3)nn2)S(=O)(=O)C1 (stereo not drawn) was read as HT1080NT lethal 6%, KB-V1 cytotox inactive, KB-3-1 tox inactive, IL-1B inflam inh 3 and HT1080 IDH1KD tx -4%.
CCOC(=O)c1ccc(Oc2cn[nH]c2-c2ccc(O)cc2O)cc1 was read as HT1080NT lethal 1%, KB-V1 cytotox inactive, KB-3-1 tox 23µM*, IL-1B inflam inh 0 and HT1080 IDH1KD tx -5%.
For O=S(=O)(NCC1(N2CCOCC2)CCCCC1)c1ccc(Cl)cc1C(F)(F)F the results were HT1080NT lethal 13%, KB-V1 cytotox inconclusive, KB-3-1 tox inactive, IL-1B inflam inh inactive and HT1080 IDH1KD tx 17%.
Screening Cc1ccc(NC(=O)c2ccc3nc[nH]c3c2)nc1 returned HT1080NT lethal -14%, KB-V1 cytotox inactive, KB-3-1 tox inconclusive, IL-1B inflam inh 8 and HT1080 IDH1KD tx inconclusive.
For Cc1ccccc1-n1c(SCC(=O)Nc2ccc3c(c2)OCO3)nnc1-c1ccccn1 the results were HT1080NT lethal 0%, KB-V1 cytotox 2.1µM*, KB-3-1 tox inconclusive, IL-1B inflam inh 0 and HT1080 IDH1KD tx -7%.
`Oc1ccc(-c2nc3ccccc3nc2-c2ccccc2)cc1` gave HT1080NT lethal -24%, KB-V1 cytotox inactive, KB-3-1 tox inactive, IL-1B inflam inh -65* and HT1080 IDH1KD tx -26%.
`COc1cccc(C(=O)OCC(=O)N2CCc3ccccc3C2)c1OC` gave HT1080NT lethal -7%, KB-V1 cytotox inactive, KB-3-1 tox inactive, IL-1B inflam inh 27 and HT1080 IDH1KD tx -5%.
COc1ccc(/C=C/C(=O)Nc2cccc(S(=O)(=O)N3CCOCC3)c2)cc1OC was read as HT1080NT lethal -1%, KB-V1 cytotox inactive, KB-3-1 tox inactive, IL-1B inflam inh 10 and HT1080 IDH1KD tx 1%.
`Cc1ccc(-c2nnc(N3CCN(C(=O)c4cccs4)CC3)c3ccccc23)cc1` gave HT1080NT lethal -8%, KB-V1 cytotox inactive, KB-3-1 tox inconclusive, IL-1B inflam inh -8 and HT1080 IDH1KD tx -1%.
C/C=C/c1ccc(OCCOCCOc2cccc3cccnc23)c(OC)c1 was read as HT1080NT lethal -12%, KB-V1 cytotox inconclusive, KB-3-1 tox inactive, IL-1B inflam inh 0 and HT1080 IDH1KD tx -13%.
COc1ccc(/C=C/C(=O)N(CC(C)C)CC(C)C)cc1Br was read as HT1080NT lethal 11%, KB-V1 cytotox 21µM*, KB-3-1 tox inactive, IL-1B inflam inh inconclusive and HT1080 IDH1KD tx 5%.
For CCCCn1c(=O)[nH]c(=O)c2c1nc(-c1ccc(OC)c(Br)c1)n2CC(C)C the results were HT1080NT lethal 29µM*, KB-V1 cytotox inconclusive, KB-3-1 tox inconclusive, IL-1B inflam inh inconclusive and HT1080 IDH1KD tx 23µM*.
`Brc1ccc2c(c1)-c1ccccc1C1=NCCN12` gave HT1080NT lethal 23µM*, KB-V1 cytotox 10µM*, KB-3-1 tox inconclusive, IL-1B inflam inh -104* and HT1080 IDH1KD tx 16µM*.
`CCOc1ccccc1C(=O)N/N=C/c1coc2ccc(Cl)cc2c1=O` gave HT1080NT lethal 1%, KB-V1 cytotox inactive, KB-3-1 tox inconclusive, IL-1B inflam inh 69 and HT1080 IDH1KD tx -12%.
Screening Clc1cccc(N2CCN(CCCN3CCN(c4ccccc4)CC3)CC2)c1 returned HT1080NT lethal -26%, KB-V1 cytotox inactive, KB-3-1 tox inconclusive, IL-1B inflam inh -53* and HT1080 IDH1KD tx inconclusive.
For Cc1ccc(NC(=O)CNC(=O)c2ccco2)cc1 the results were HT1080NT lethal 15%, KB-V1 cytotox inactive, KB-3-1 tox inactive, IL-1B inflam inh 0 and HT1080 IDH1KD tx 16%.
For COC(=O)c1ccc(OC)c(Cn2c(=O)n(-c3cccc(Cl)c3)c(=O)c3c2c2cc(C)ccc2n3C)c1 the results were KB-V1 cytotox inactive and KB-3-1 tox inactive.
Screening C=CCn1c(SCC(=O)N2CCc3ccccc3C2)nc2sc(CC)cc2c1=O returned HT1080NT lethal -4%, KB-V1 cytotox inactive, KB-3-1 tox inactive, IL-1B inflam inh -2 and HT1080 IDH1KD tx 0%.
For O=C(COC(=O)CNS(=O)(=O)/C=C/c1ccccc1)Nc1cc(S(=O)(=O)N2CCCCC2)ccc1Cl the results were HT1080NT lethal -2%, KB-V1 cytotox inactive, KB-3-1 tox inactive, IL-1B inflam inh 42 and HT1080 IDH1KD tx -1%.
C[C@]12c3[nH]c4ccc(Cl)cc4c3CCN1C(=O)[C@@H](CC(=O)NCc1cccc(C(F)(F)F)c1)C[C@@H]2C(=O)N1CCCCC1 was read as HT1080NT lethal 5%, KB-V1 cytotox inactive, KB-3-1 tox inactive, IL-1B inflam inh inconclusive and HT1080 IDH1KD tx 6%.
`CC(C)OC(=O)CCCNc1ccc([N+](=O)[O-])cc1[N+](=O)[O-]` gave HT1080NT lethal 2%, KB-V1 cytotox inactive, KB-3-1 tox inactive, IL-1B inflam inh 14 and HT1080 IDH1KD tx -11%.
